PubChem BioAssay (NCATS)
“And” between values parts separate entries of the source, which are not always exact repeats. Equal values may be shown once. Inconclusive results are not listed. A call without a number means that no potency is given here. The source made the active and inactive calls. Unless noted, calls follow the shape of the dose curve; as a rule, active = well fitted cell-killing curve with a large enough effect; inconclusive = small, poorly fitted or top-dose-only effect; inactive = flat fitted curve, though single readings scatter.

Key:
[1] = Cell Viability - LYMP2-021 (AID 974);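 also: compound exposure lasts 24 hours at 37 °C; nearly all actives have a fitted effect of over 55% in size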
Outline: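 In qHTS format, compounds are tested against 2500 lymphoblastoid cells per well for 24 h; viable cell number is inferred from ATP-driven luciferase light, and Hill-equation fitting yields AC50 values.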

[2] = Cell Viability - LYMP2-023 (AID 975);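 also: cellular ATP measured by luciferase luminescence as viability proxy; series mostly up to about 92 µM; nearly all actives have a fitted effect of over 55% in size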
Outline: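 In this qHTS, ATP-based luciferase luminescence (CellTiter-Glo) is quantified in human lymphoblastoid cells after 24 hr compound treatment at 37 C; tetraoctylammonium bromide serves as positive control. Concentration-response curves are Hill-fitted to give AC50.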

[3] = Cell Viability - LYMP2-002 (AID 977);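 also: series mostly up to about 92 µM; compound exposure lasted 24 h at 37 °C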
Outline: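 Human lymphoblastoid cells, 2500/well, complete medium; 5 h 37 C settle; compound 24 h 37 C; CellTiter-Glo, 30 min RT; luminescence. Decrease in ATP = cytotoxicity; AC50 via Hill equation.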

[4] = Cell Viability - LYMP2-006 (AID 978); also: series mostly up to about 92 µM; nearly all actives have a fitted effect of over 60% in size
Outline: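 Cells are seeded at 2500 per well and rested 5 hr at 37 C. Compounds are added across a concentration series for 24 hr at 37 C, after which ATP is quantified by luciferase luminescence.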

[5] = Cell Viability - LYMP2-007 (AID 979);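 also: cells exposed to compound for 24 h before reading; nearly all actives have a fitted effect of over 60% in size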
Outline: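 Measured via luciferase-based ATP quantitation: lymphoblastoid cells, 24 hr compound exposure at 37 C, AC50 from Hill fits.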

[6] = Cell Viability - LYMP2-008 (AID 980); also: nearly all actives have a fitted effect of over 60% in size
Outline: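 Measured: ATP-dependent luminescence, proportional to viable cell number, in human lymphoblastoid cells treated 24 hr with compound in complete culture medium. Values are AC50s from Hill-equation modelling of qHTS titrations.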

[7] = Cell Viability - LYMP2-010 (AID 981); also: nearly all actives have a fitted effect of over 55% in size
Outline: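 This 24 hr viability screen uses LYMP2-010 lymphoblastoid cells, quantifies ATP via luciferase luminescence, and derives AC50 from Hill fits of qHTS concentration-response data.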

[8] = Cell Viability - LYMP2-012 (AID 982);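 also: cellular ATP by luciferase luminescence where a drop means cytotoxicity; cells exposed to compound for one day before reading; nearly all actives have a fitted effect of over 55% in size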
[9] = Cell Viability - LYMP2-014 (AID 983); also: series mostly up to about 92 µM; nearly all actives have a fitted effect of over 50% in size
Outline: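 Quantitative HTS in lymphoblastoid cells: 24 hr compound exposure, then CellTiter-Glo ATP luminescence. Positive control was tetraoctylammonium bromide, 6.4pM to 92 uM.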

[10] = Cell Viability - LYMP2-016 (AID 984); also: nearly all actives have a fitted effect of over 55% in size
Outline: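 Cells were seeded at 2500 per well and rested 5 hr before a 24 hr compound exposure at 37 C. Viability was then gauged as cellular ATP by luciferase luminescence, with AC50 values fitted to the Hill equation.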

[11] = Cell Viability - LYMP2-018 (AID 985); also: nearly all actives have a fitted effect of over 50% in size
Outline: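 In this qHTS viability assay, cells are treated for 24 hr and cellular ATP is quantified by luciferase-based luminescence, with tetraoctylammonium bromide as positive control.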

[12] = Cell Viability - LYMP2-020 (AID 986)
Outline: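 Cells at 2500 per well receive a 24 hr compound exposure at 37 C. Viability is measured as ATP-dependent luciferase luminescence, with AC50 modeled from qHTS concentration-response curves.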

[13] = Cell Viability - LYMP2-022 (AID 987); also: nearly all actives have a fitted effect of over 55% in size
Outline: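 In this qHTS cytotoxicity screen, compound titrations were incubated 24 hr at 37 C with human lymphoblastoid cells in complete medium. Luciferase-based ATP luminescence provided the viability signal.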

[14] = Cell Viability - LYMP2-024 (AID 988); also: nearly all actives have a fitted effect of over 60% in size
Outline: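 Cells at 2500 per well received compound for 24 hr after a 5 hr settling period. Viability was scored by CellTiter-Glo luminescence, with AC50 from Hill fits.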

[15] = Cell Viability - LYMP2-026 (AID 989); also: nearly all actives have a fitted effect of over 50% in size
Outline: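 Acute toxicity screen in complete culture medium, with 24 hr compound exposure at 37 C. Viability read as cellular ATP via luciferase reaction, with tetraoctylammonium bromide (6.4pM to 92 uM) as positive control.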

[16] = Cell Viability - LYMP1-002 - Assay at 24 hr (AID 993)
Outline: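 Viability was judged from intracellular ATP using a luciferase read-out, following a 24-hour compound incubation at 37 C of lymphoblastoid cells seeded at 2500 per well. Concentration-response data were fitted to the Hill equation for AC50.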

[17] = qHTS Assay for Identification of Small Molecule Inducers of Hypoxia Response (AID 2120; active = well fitted curve in the direction sought with a large enough effect in the signal ratio, with a control signal flat, not every such curve was filed as active; the % refers to the signal ratio)
Outline: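 HRE-bla ME-180, 2500 cells/well, 0.5% dialyzed FBS medium; cpd titration, 17 h 37 degrees C; CCF4 2.5 h RT; Ex 405, Em 460/530 ratio -> %Activity, AC50.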

[18] = qHTS assay for small molecule antagonists of peroxisome proliferator-activated receptor delta signaling (AID 588535; active = well fitted inhibition curve with a large enough effect in the signal ratio, with a control signal flat, not every such curve was filed as active; the % refers to the signal ratio;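 as to max response: cells co-treated with a PPAR-delta agonist as stimulator during compound exposure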); conditions: HEK293T PPARd-UAS-bla, beta-lactamase FRET ratio, 18 h; 460 nm channel
Outline: (§1)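 Beta-lactamase reporter read-out (405 nm excitation, 460/530 nm emission) after CCF4 loading for 2 hrs at RT. HEK293T PPAR-delta-UAS-bla cells, 2% charcoal/dextran FBS, compounds for 18 hrs at 37 C. Hill fit gave IC50 and efficacy.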

[19] = target: Peroxisome proliferator-activated receptor delta (Homo sapiens) (UniProt Q03181); assay: as above
Peroxisome proliferator-activated receptor delta (Homo sapiens), sequence (Q03181 whole entry, looked up): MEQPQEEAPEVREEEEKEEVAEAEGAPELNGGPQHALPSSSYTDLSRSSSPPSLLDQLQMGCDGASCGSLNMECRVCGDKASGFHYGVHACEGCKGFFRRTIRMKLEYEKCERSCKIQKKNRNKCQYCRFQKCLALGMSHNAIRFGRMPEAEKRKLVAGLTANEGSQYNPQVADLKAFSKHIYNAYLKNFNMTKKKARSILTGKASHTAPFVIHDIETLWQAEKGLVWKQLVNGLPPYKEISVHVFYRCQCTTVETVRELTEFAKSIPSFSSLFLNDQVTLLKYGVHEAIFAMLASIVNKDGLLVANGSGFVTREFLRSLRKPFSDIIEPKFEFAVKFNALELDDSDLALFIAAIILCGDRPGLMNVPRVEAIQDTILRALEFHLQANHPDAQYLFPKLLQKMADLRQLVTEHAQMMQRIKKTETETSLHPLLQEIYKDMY
Outline: as §1

[20] = target: Thyroid hormone receptor beta (Homo sapiens) (UniProt P10828); assay: qHTS assay for small molecule agonists of thyroid hormone receptor beta signaling (AID 588545; calls by dose curve)
Thyroid hormone receptor beta (Homo sapiens), sequence (P10828 whole entry, looked up): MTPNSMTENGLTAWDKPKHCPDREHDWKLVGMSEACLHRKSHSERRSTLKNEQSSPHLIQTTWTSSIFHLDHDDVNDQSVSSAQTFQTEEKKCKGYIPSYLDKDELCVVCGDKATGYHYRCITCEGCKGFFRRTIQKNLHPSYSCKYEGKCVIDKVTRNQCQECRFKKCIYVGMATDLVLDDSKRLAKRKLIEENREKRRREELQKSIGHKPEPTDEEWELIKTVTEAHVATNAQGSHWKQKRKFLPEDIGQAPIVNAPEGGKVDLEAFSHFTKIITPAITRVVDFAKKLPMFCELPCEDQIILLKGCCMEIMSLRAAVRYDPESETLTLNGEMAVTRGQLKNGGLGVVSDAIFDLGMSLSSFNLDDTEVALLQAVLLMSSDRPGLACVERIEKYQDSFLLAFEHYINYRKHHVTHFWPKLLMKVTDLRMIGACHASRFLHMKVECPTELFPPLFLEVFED
Outline: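 TR-UAS-bla GripTite HEK 293 cells (2500/well, medium with 2% charcoal/dextran FBS) were treated in agonist mode for 18 h at 37 C, titrated. Beta-lactamase was read by CCF4 ratio after 2 h; normalized to 10 nM T3 (100%) and DMSO, Hill-fitted for EC50 and efficacy.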

[21] = qHTS assay for small molecule antagonists of retinoid X receptor alpha signaling (AID 588546; active = well fitted inhibition curve with a large enough effect in the signal ratio, with a control signal flat, not every such curve was filed as active; the % refers to the signal ratio;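 also: cells stimulated with 9-cis-retinoic acid as agonist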); conditions: HEK293T RXRa-UAS-bla, beta-lactamase ratio, antagonist mode; measured here: W530 green channel, cytotoxicity proxy
Outline: (§2)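 Beta-lactamase reporter inhibition, read as CCF4 fluorescence ratio (ex 405, em 460/530 nm) after 2 h at RT. HEK293T UAS-bla cells, 2500/well, were stimulated with 9-cis-RA at 500 or 100 nM final alongside test compound for 18 h at 37 C.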

[22] = target: Retinoic acid receptor RXR-alpha (Homo sapiens) (UniProt P19793); assay: as above; conditions: HEK293T RXRa-UAS-bla, beta-lactamase ratio, antagonist mode
Retinoic acid receptor RXR-alpha (Homo sapiens), sequence (P19793 whole entry, looked up): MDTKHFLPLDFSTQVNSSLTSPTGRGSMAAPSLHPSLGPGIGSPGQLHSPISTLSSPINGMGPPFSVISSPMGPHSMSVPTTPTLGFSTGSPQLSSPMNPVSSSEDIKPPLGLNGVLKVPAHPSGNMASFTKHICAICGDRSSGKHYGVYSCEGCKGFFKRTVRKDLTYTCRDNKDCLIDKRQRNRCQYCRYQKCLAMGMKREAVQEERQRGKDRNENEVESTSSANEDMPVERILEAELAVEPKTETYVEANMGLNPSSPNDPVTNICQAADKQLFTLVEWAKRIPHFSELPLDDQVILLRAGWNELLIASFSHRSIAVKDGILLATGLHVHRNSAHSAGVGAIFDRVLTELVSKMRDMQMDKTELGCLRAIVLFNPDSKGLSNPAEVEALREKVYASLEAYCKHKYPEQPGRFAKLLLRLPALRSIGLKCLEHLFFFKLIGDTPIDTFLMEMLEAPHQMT
Outline: as §2

With `CCCCCCCCCCCC(=O)O` the Potency [1] was “inactive”, the Potency [2] was “inactive” and the Potency [3] was “inactive”. For the same molecule, the Potency [4] was “inactive”, the Potency [5] was “inactive” and the Potency [6] was “inactive”. For the same molecule, the Potency [7] was “inactive”, the Potency [8] was “inactive” and the Potency [9] was “inactive”. For the same molecule, the Potency [10] was “inactive”, the Potency [11] was “inactive” and the Potency [12] was “inactive”. The Potency [13] was “inactive”, the Potency [14] was “inactive” and the Potency [15] was “inactive”. The Potency [16] was “inactive”, the outcome [17] was “inactive” and the max response [18] was 12.5%. For the same molecule, the Potency [19] was “inactive”, the outcome [20] was “inactive” and the max response [21] was 24.4% and 28.8%. The max response [22] was -14.3% (inactive) and -10.1% (inactive).
